Results: PubChem BioAssay AID504408 (Broad Institute, 2011)
Hit rate of the full screen: of about 300,000 compounds, about 5,200 (1.7%) were called active.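 Rule for the calls: active = mean replicate activation of at least 50% with a set share of replicates each reaching 50%; inconclusive = only one of those two conditions met; inactive = mean below 50% and too few replicates reaching it.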 The list comes from a sample in which actives are over-represented; it also holds similar structures and randomly drawn compounds.

experiment: HSF-1 activators, primary screen, NIH3T3-HGL cells, MG132 stress, luminescence, single point (AID 504408); conditions: NIH3T3-HGL HSF-1 luciferase reporter, MG132, 8 h; at 9 µM; active compounds read high; 100% = twice DMSO control signal;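 note: 0% = median of the neutral control wells and 100% = twice that signal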

activation, active:
COc1ccccc1-n1nnnc1S(=O)(=O)Cc1ccc(Cl)cc1 235%
Oc1ccc(-c2cccc(-c3ccc(O)cc3)c2)cc1 62%
COc1ccc(C2=NN(c3ccccc3)C(c3cccs3)C2)cc1 (configuration not stated) 50.9%
COc1ccc(C2NC(=O)c3ccccc3N2)cc1 (configuration not stated) 73.7%
Cc1ccccc1Nc1nnc(C)c(=O)[nH]1 54.6%
CCOC(=O)C1=C(c2ccccc2)NC(=S)NC1c1ccc(Cl)cc1 (configuration not stated) 63.5%
O=c1[nH]c(/C=C/c2cccc(Br)c2)nc2ccccc12 58.9%
Cc1ccc(-c2csc(NC3OC(=O)c4ccccc43)n2)cc1 (configuration not stated) 81.1%
O=C(COC(=O)/C=C/c1nc2ccccc2s1)Nc1ccccc1Oc1ccccc1 54.4%
COc1cc(SC)ccc1C(=O)Nc1cc(C)ccn1 55.7%
O=C(c1ccc[nH]c1=S)N1CCN(S(=O)(=O)c2ccc(Br)cc2Cl)CC1 58%
Cc1ccccc1Nc1nc(N)nc(CSc2ccccc2)n1 118%
O=C(CCN1C(=O)c2ccccc2C1=O)C1=NN[C@@H]2C(=O)N(c3ccc(F)cc3)C(=O)[C@H]12 67.2%
O=[N+]([O-])c1cc(Br)c(O)c(/C=N/Nc2nc3ccccc3s2)c1 57.3%
Cc1ccc(O)c(NC(=O)COc2cc(C)ccc2C)c1 76.7%
Clc1ccc(-c2csc(-c3ccncc3)n2)cc1 58%
CCOC(=O)c1c(Cc2ccc(Cl)cc2)c[nH]c1C 87.7%
Cc1nc(-c2ccc(Cl)cc2)sc1C(=O)CBr 75.1%
O=C(Cn1ncc(N2CCCC2)c(Br)c1=O)c1ccc(Cl)cc1 75.4%

activation, inactive:
Cc1csc(=O)n1CC(=O)OCC(=O)N(CC(C)C)c1c(N)n(Cc2ccccc2)c(=O)[nH]c1=O 1.95%
Cc1ccc2cc(C)c(N3CCN(c4ccc(F)cc4)CC3)nc2c1 5.08%
O=C(COc1ccccc1F)Nc1nc(-c2ccccn2)cs1 -13.1%
O=C1CCCC(O)=C1C=NCCc1ccccc1 21%
COc1ccc2[nH]c(=O)c(-c3noc(-c4ccc(F)cc4)n3)cc2c1 25.7%
COc1ccc(/C(C)=N/NC(=O)CCC(=O)Nc2ccc(Cl)cc2Cl)c(OC)c1 1.67%
N#C/C(=C(\O)CCl)c1nnc2n1CCCCC2 -4.83%
COc1ccc2sc(N(CCCN(C)C)C(=O)c3ccc(S(=O)(=O)N(C)C4CCCCC4)cc3)nc2c1 -14.5%
CCc1ccccc1N1C(=O)C2C3CC(=O)C(c4ccccc43)C2C1=O (configuration not stated) -0.868%
CCc1ccc(CNC(=O)CCc2nc(-c3cccs3)no2)cc1 3.43%
CCCCOc1ccc(CSC(=N)N)cc1[N+](=O)[O-] -29.6%
CCc1cccc(C)c1NC(=O)COC(=O)CC1CCCC1 4.54%
N#CC1(NC(=O)COC(=O)Cc2n[nH]c(=O)c3ccccc23)CCCCC1 3.96%
CC(=O)c1c(C)[nH]c(C(=O)COC(=O)CCOc2ccc(C)cc2)c1C -0.193%
CCOC(=O)C(C(=O)OCC)C(C#N)c1ccccc1 (configuration not stated) 14.7%
CNC(=O)c1ccc(NC(=O)c2cccc(C(F)(F)F)c2)cc1 9.95%
Cc1ccc(NC(=S)NCc2ccccc2Cl)c(C)c1 5.6%
O=C(COC(=O)CNS(=O)(=O)c1ccc(F)c(F)c1F)NC1CCCC1 -12.4%
COc1ccc(-n2c(-c3ccc(OC)c(OC)c3)n[nH]c2=S)cc1 3.03%
COc1ccccc1C(=O)NC(CCSC)C(=O)NNC(=O)c1ccccc1C (configuration not stated) -15.3%
Cc1ccc(-c2csc(NC(=O)Cn3[nH]c(=O)c4ccccc4c3=O)n2)cc1 -17.7%
COc1ccc(NS(=O)(=O)c2ccc(NC(=S)NC(=O)/C=C/c3ccc(C)cc3)cc2)nn1 -3.51%
CCCCC(=O)Nc1cc(C)c2c(=O)oc3ccccc3c2n1 6.46%
CCOc1ccc(NC(=S)N2CCC(N(C)CC3CCCO3)CC2)cc1 (configuration not stated) -6.15%
O=C(Nc1ccncc1)c1c(F)cccc1F -55.9%
CC1CCN(c2ccc(-c3ccc(NC(=O)c4ccco4)cc3)nn2)CC1 -39.2%
COc1ccc(S(=O)(=O)N2CCCCC2)cc1NC(=O)C1CC(=O)N(c2ccc3c(c2)OCCO3)C1 (configuration not stated) 1.34%
Cc1ccc(S(=O)(=O)N2CCN(C(=O)Cc3sc(C)nc3-c3ccc(F)cc3)CC2)c(C)c1 5.21%
CCCCCCCNC(=O)C1(CC2CC(c3cccc(Br)c3)=NO2)CCN(C(=O)c2cc(OCC)c(OCC)c(OCC)c2)CC1 (configuration not stated) 4.29%
Cc1cc(NC(=O)CSC2=NS(=O)(=O)c3cc(Cl)ccc3N2)no1 1.14%
COc1ccc(C(=O)NCC(c2ccco2)N2CCc3ccccc32)cc1OC (configuration not stated) 2.97%
Cc1ccc(-n2nc(C)c(/C=N/NC(=O)c3cccs3)c2Cl)cc1 -8.54%
Cc1ccc(C)c(OCCC(=O)OCC(=O)c2ccc3c(c2)NC(=O)CO3)c1 -12.3%
CCS(=O)(=O)c1ccc2oc(SCC(=O)N3c4ccccc4CC3C)nc2c1 (configuration not stated) -9.09%
O=C(CSc1ccccn1)N1CCN(S(=O)(=O)c2ccc(Cl)cc2)CC1 9.98%
CCCCCN(C(=O)CCC(=O)OCCOc1ccc(OC)cc1)c1c(N)n(CCCC)c(=O)[nH]c1=O 2.74%
O=C(C(=O)N1CCc2ccccc2C1)N1CCc2ccccc2C1 2.97%
CC(C)CC(=O)N/C(N)=N/c1nc2ccccc2s1 10.3%
CCC(=O)N1CCc2cc(Br)c(S(=O)(=O)NCCN3CCCCC3CC)cc21 (configuration not stated) -1.08%
COc1cccc(N2CC(NC(=O)c3ccc4ccccc4c3)CC2=O)c1 (configuration not stated) -3.4%
O=C(NCCS(=O)(=O)NCc1ccc(Cl)cc1)c1ccccc1 8.69%
S=C(Nc1cccc(Cl)c1)Nc1ccc2cn[nH]c2c1 20.2%
CC1(c2nnc(Cc3ccccc3)o2)CC(c2ccccc2F)=NO1 (configuration not stated) 4.53%
O=C(NCCS(=O)(=O)N1CCN(c2ccccc2)CC1)c1ccco1 4.49%
Cc1cccc(C)c1OCC(=O)NC(Cc1c[nH]c2ccccc12)C(=O)O (configuration not stated) 0.58%
COc1ccc(CNS(=O)(=O)c2cc3c4c(c2)CCN4C(=O)CC3)cc1 30.7%
CCOC(=O)c1c(NC(=O)CN2C(=O)NC3(CCC(C)CC3)C2=O)sc(C)c1CC (configuration not stated) 2.47%
CN(C1CCS(=O)(=O)C1)S(=O)(=O)c1ccc2ccccc2c1 (configuration not stated) -4.34%
Cc1ccc(C(=O)N/N=C/c2cccc3ccccc23)cn1 15.6%
Nc1nc(-c2ccccc2)cc(-c2ccccc2)n1 21.8%
O=[N+]([O-])c1ccc(O)c(/C=N/Nc2ccccc2[N+](=O)[O-])c1 -10.2%
Cc1ccc(O)c(NC(=S)NC(=O)COc2ccc(Br)cc2)c1 12.4%
Clc1ccc(COn2c(-c3ccc(Cl)cc3Cl)nc3ncccc32)cc1 -4.74%
COc1ccc(S(=O)(=O)Nc2ccc3c(c2)OCO3)cc1Cl -5.83%
COc1ccc(C2CC(c3cccs3)=NN2c2ccc(F)cc2)cc1OC (configuration not stated) 22.9%
COc1cc2c(cc1OC)C(Cc1cc(OC)c(OC)cc1[N+](=O)[O-])=NCC2 -5.53%
O=C(O)CCCCc1nc2ccccc2s1 13%
S=c1[nH]c(-c2cccs2)cn1-c1ccccc1 33.3%
COC(=O)c1cc(NC(=O)Cc2ccccc2[N+](=O)[O-])ccc1Cl -11.7%
COc1ccc(C(=O)NCC2CCCN2S(=O)(=O)c2cccs2)cc1OC (configuration not stated) -9.4%
COc1ccc(/C=C/C(=O)OCC(=O)Nc2cccc(Oc3ccccc3)c2)c(OC)c1 35.6%
O=c1c(-c2cccc(Cl)c2)c[nH]n1-c1ccccc1 7.2%
CCn1c(SCC(=O)Nc2ccc3c(c2)OCCO3)nnc1C(C)C -3.33%
Cc1ccc(SCC(=O)Nc2nncs2)cc1 -2.82%
CN(/N=C/c1ccccc1)C(=S)c1ccccc1 9.01%
O=C(COC(=O)c1ccccc1SCC(=O)N1CCCC1)Nc1ccccc1OC(F)F 5.14%
Cc1ccc(C)c(OCCC(=O)OCC(=O)NC(=O)NCc2ccccc2)c1 -2.69%
COc1ccc(NS(=O)(=O)c2ccc(C)c(C(=O)NNC(=O)c3csc(N4CCOCC4)n3)c2)cc1 4.38%
N#C/C(=C/c1cccc([N+](=O)[O-])c1)c1nnc2n1CCCCC2 -2.78%
O=C(OCc1nnc(-c2ccccc2)o1)c1cc(=O)[nH]c2ccccc12 -8.33%
CCCCN(C(=O)CSCC(=O)Nc1ccc(OC)cc1)c1c(N)n(CCC)c(=O)[nH]c1=O -4.27%
N[C@@H](Cc1ccccc1)C(=O)N1CCOCC1 -19.9%
COc1cc2ccccc2cc1C(=O)N1CCOCC1 -5.8%
CCOc1ccc(CCNC(=O)COC(=O)C2CCN(c3ccc(C(F)(F)F)cn3)CC2)cc1OCC 2.31%
COc1cccc(COC(=O)C2CCN(S(=O)(=O)c3ccc(Cl)cc3)CC2)c1OC -0.23%
c1ccc(-n2ncc3c(N4CCCC4)ncnc32)cc1 41.2%
O=C(COc1ccccc1)Nc1ccc(F)cc1 1.97%
CS(=O)(=O)c1ccc(Cl)c(NC(=O)COC(=O)c2ncc(Cl)c(Cl)c2Cl)c1 2.63%
